For 40 molecules, inhibition and fluorescence slope results are on record in PubChem BioAssay.

The structures appear in SMILES notation. Values without a mark were called inactive. Calls of active or inactive are those of the source.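 Rule for the calls, unless noted: active = fluorescence slope higher than the sample average by over 3 SD (cut at about -0.22 in these data, passing the limit was not always enough); inactive = the rest.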

Chain of Dual specificity protein phosphatase 6 (Homo sapiens) (Q16828 whole entry, looked up): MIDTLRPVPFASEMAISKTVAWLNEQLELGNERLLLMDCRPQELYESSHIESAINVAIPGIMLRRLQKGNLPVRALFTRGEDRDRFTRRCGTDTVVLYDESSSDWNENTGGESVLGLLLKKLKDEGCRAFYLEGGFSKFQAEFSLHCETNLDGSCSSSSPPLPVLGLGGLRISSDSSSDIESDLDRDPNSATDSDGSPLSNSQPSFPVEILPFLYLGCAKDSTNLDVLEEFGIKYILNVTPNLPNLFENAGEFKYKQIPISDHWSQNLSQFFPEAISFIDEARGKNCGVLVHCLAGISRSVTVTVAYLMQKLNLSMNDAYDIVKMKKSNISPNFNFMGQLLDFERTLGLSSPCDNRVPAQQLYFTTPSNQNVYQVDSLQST

One assay addresses Dual specificity protein phosphatase 6 (Homo sapiens) (UniProt Q16828). The assay is described as follows: Primary imaging screen for DUSP6 inhibitors that restore phospho-Erk in transfected HeLa cells, chemical complementation (AID 609;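 active = compounds giving at least 50% inhibition in the cell-based MKP-3 phosphatase rescue imaging test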;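 note: phospho-Erk level distribution per well compared with pooled transfected vehicle control wells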). The conditions noted are these: HeLa MKP-3 transfected, phospho-Erk imaging KS statistic; at 10 µM; active compounds read high; cells stimulated with TPA for 15 min.
A word on the inhibition: it is the drop in the measured response relative to a control, in per cent. On to `CNc1oc(-c2ccc(Cl)cc2)nc1C#N`, for which the inhibition is 6.04%.
Still for that read-out and setting: with `O=C(CNC1=NCCC1)c1ccc2c(c1)OCCO2` the figure was 28.6%; with `COc1ccc(CNC(=O)c2c(C)cc(=O)oc2C)cc1OC`, -1.12%; with `C=CCOn1c(=O)c(-c2cc3ccccc3o2)[n+]([O-])c2ccccc21`, -8.76%.
On the same count and under the same terms, with `COC(=O)c1ccn(C(=O)c2ccc(Cl)cc2)n1` the figure was -2.91%; with `c1ccc(OCc2nn3c(C4CCCCC4)nnc3s2)cc1`, -6.06%; with `CC(C)Cc1nc(N2CCN(C(=O)C(C)C)CC2)c(C#N)c2c1CCC2`, -3.5%.
On the same count and under the same terms, with `COC(=O)c1sccc1NC(=O)c1c(C)cc(=O)oc1C` the figure was -8.76%.
As to `Cc1ccc(S(=O)(=O)N2CCC(N3CCCCCC3)CC2)cc1`, the inhibition was 1.04%.
For `COc1ccc(C2=Nn3c(nnc3-c3cccnc3)SC2)cc1OC`, the inhibition is -7.86%.
Same read-out and setting: with `CCCCOc1ccc(CN(C)c2ncnc(N)n2)cc1` the figure was 5.57%; with `CCCCCCc1cc2cc(-c3nnc(-c4ccccc4O)o3)c(=O)oc2cc1O`, -7.79%; with `CC(=O)Nc1cccc(NC(=O)CSc2nc(C)c(C)c(C)c2C#N)c1`, -4.27%.
In the case of `Cc1cc(=O)oc2cc(OCCSCCN3CCOCC3)ccc12`, the inhibition was 15.1%.
Still for that read-out and setting: with `COc1ccccc1C(CC(=O)Nc1nccs1)c1ccco1` (stereo not given) the figure was 1.75%.
For the molecule `CCC1(C)Cc2ccccc2-c2nc(NCCO)n(-c3ccccc3)c(=O)c21` (stereo not given), the inhibition is -14%.
In the case of `CC1(C)Cc2c(sc3c4nnnn4c4nnnn4c23)CO1`, the inhibition is 20.8%.
For the molecule `CC(C)CN1C(=O)NC(NC(=O)c2cccnc2)(C(F)(F)F)C1=O` (stereo not given), the inhibition was 1.75%.
The same measure, in the same setting: with `CCOC(=O)C(C)Oc1nc(Oc2ccccc2)nc(N(C)C)n1` (stereo not given) the figure was -7.79%.
For `CC1(C)Cc2nc(N)c(C(=O)NCCO)cc2CO1`, the inhibition was -3.98%.
Same read-out and setting: the figure for `COc1ccc(Cn2c(O)cc(=O)[nH]c2=O)cc1` is 11.9%; for `CC(C(=O)N1CCOCC1)N1C(=O)c2ccccc2C1=O` (stereo not given) it is -8.76%; for `COC(=O)CSc1nc(N)c2c3c(sc2n1)CCCC3` it is 4.37%.
Same read-out and setting: with `N#Cc1c(-c2ccco2)cc(C2CC2)nc1N` the figure was -1.12%.
On to `CC1(C)Cc2c(C#N)c(N3CCOCC3)nc(-c3ccccc3)c2CO1`, for which the inhibition is 3.66%.
As to `CC(=O)Nc1cnc2ccccc2n1`, the inhibition was -6.06%.
On the same count and under the same terms, the figure for `COc1ccc(OCC(=O)N2CCN(C(=O)c3cccc4ccccc34)CC2)cc1` is 3.66%; for `CC(C)CC(=O)Nc1ccccc1N1CCCC1` it is 9.39%; for `CCCNC(=O)N(C)c1nncnc1C(=O)NC` it is 4.72%.
On the same count and under the same terms, with `N#CC1(P(=O)(c2ccccc2)c2ccccc2)CC1` the figure was 11.3%; with `Cc1nc(Nc2ncc3c(n2)CC(C)(C)CC3=O)nc2ccccc12`, -3.5%.
Same read-out and setting: with `O=c1c(F)cn(C2CCCO2)c(=O)n1Cc1ccccc1Cl` (stereo not given) the figure was 0.671%.
For the molecule `CCC(=O)Nc1cc(-c2nn(C)c(=O)c3ccccc23)ccc1N1CCCCC1`, the inhibition was -3.5%.
For `O=c1[nH]c(=O)n(Cc2ccco2)c2c1C(C(F)(F)F)(C(F)(F)F)N=C(c1ccco1)N2`, the inhibition is 1.75%.
As to `Cn1c(=O)n(C)c2cc(C(=O)c3ccccc3)ccc21`, the inhibition is 20.2%.
Consider `N#Cc1nc(-c2ccc(Cl)cc2)oc1N1CCCCC1`, for which the inhibition is 9.61%.
For `Cc1cc(=O)oc(C)c1C(=O)NCCNC(=O)c1c(C)cc(=O)oc1C`, the inhibition was -14%.
`CCCCNC(=O)N1CCOCCOCCN(C(=O)NCCCC)CCOCC1`: the inhibition was 31.7%.
Regarding `CCN(CC)c1ccc2cc(C(=O)Nc3ccccn3)c(=O)oc2c1`, the inhibition is -2.07%.
Consider `CCN1CC2=C(OC(N)=C(C#N)C2c2ccccc2)/C(=C\c2ccccc2)C1` (stereo not given), for which the inhibition is 9.61%.

For the next assay, the target named is Voltage-gated potassium channel subunit beta-2 (Rattus norvegicus) (UniProt P62483). The assay is described as follows: inhibitors of rat Kvbeta2 reductase activity – biochemical, NADPH fluorescence, primary screen (AID 622).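 Note: slope of raw intensity against log time taken from 70 to 1610 s.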 The conditions noted are these: recombinant KvBeta, 4-cyanobenzaldehyde reduction, at 10 µM, active compounds read high.
Chain of Voltage-gated potassium channel subunit beta-2 (Rattus norvegicus) (P62483 whole entry, looked up): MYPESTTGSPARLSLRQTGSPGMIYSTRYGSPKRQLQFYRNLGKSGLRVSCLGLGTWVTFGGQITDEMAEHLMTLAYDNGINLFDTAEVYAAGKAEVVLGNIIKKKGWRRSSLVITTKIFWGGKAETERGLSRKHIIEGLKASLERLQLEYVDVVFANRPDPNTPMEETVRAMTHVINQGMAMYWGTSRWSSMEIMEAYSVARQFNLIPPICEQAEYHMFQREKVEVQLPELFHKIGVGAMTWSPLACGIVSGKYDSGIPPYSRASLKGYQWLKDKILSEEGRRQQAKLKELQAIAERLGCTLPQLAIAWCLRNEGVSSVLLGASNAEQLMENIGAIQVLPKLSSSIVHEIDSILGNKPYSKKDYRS
In the case of `CNc1oc(-c2ccc(Cl)cc2)nc1C#N`, the fluorescence slope is -0.263.
The same measure, in the same setting: the figure for `O=C(CNC1=NCCC1)c1ccc2c(c1)OCCO2` is -0.485; for `COc1ccc(CNC(=O)c2c(C)cc(=O)oc2C)cc1OC` it is -0.427.
The same measure, in the same setting: with `C=CCOn1c(=O)c(-c2cc3ccccc3o2)[n+]([O-])c2ccccc21` the figure was -0.123.
Still for that read-out and setting: with `COC(=O)c1ccn(C(=O)c2ccc(Cl)cc2)n1` the figure was -0.519; with `c1ccc(OCc2nn3c(C4CCCCC4)nnc3s2)cc1`, -0.434.
For the molecule `CC(C)Cc1nc(N2CCN(C(=O)C(C)C)CC2)c(C#N)c2c1CCC2`, the fluorescence slope was -0.499.
On the same count and under the same terms, the figure for `COC(=O)c1sccc1NC(=O)c1c(C)cc(=O)oc1C` is -0.515; for `Cc1ccc(S(=O)(=O)N2CCC(N3CCCCCC3)CC2)cc1` it is -0.29.
For the molecule `COc1ccc(C2=Nn3c(nnc3-c3cccnc3)SC2)cc1OC`, the fluorescence slope was -0.398.
Same read-out and setting: with `CCCCOc1ccc(CN(C)c2ncnc(N)n2)cc1` the figure was -0.503; with `CCCCCCc1cc2cc(-c3nnc(-c4ccccc4O)o3)c(=O)oc2cc1O`, -0.274; with `CC(=O)Nc1cccc(NC(=O)CSc2nc(C)c(C)c(C)c2C#N)c1`, -0.4.
Same read-out and setting: with `Cc1cc(=O)oc2cc(OCCSCCN3CCOCC3)ccc12` the figure was -0.358.
For `COc1ccccc1C(CC(=O)Nc1nccs1)c1ccco1` (stereo not given), the fluorescence slope was -0.398.
Take `CCC1(C)Cc2ccccc2-c2nc(NCCO)n(-c3ccccc3)c(=O)c21` (stereo not given): the fluorescence slope was -0.0137 (active).
On the same count and under the same terms, with `CC1(C)Cc2c(sc3c4nnnn4c4nnnn4c23)CO1` the figure was -0.493; with `CC(C)CN1C(=O)NC(NC(=O)c2cccnc2)(C(F)(F)F)C1=O` (stereo not given), -0.505; with `CCOC(=O)C(C)Oc1nc(Oc2ccccc2)nc(N(C)C)n1` (stereo not given), -0.497.
In the case of `CC1(C)Cc2nc(N)c(C(=O)NCCO)cc2CO1`, the fluorescence slope was -0.476.
As for `COc1ccc(Cn2c(O)cc(=O)[nH]c2=O)cc1`, the fluorescence slope is -0.386.
As for `CC(C(=O)N1CCOCC1)N1C(=O)c2ccccc2C1=O` (stereo not given), the fluorescence slope was -0.419.
For the molecule `COC(=O)CSc1nc(N)c2c3c(sc2n1)CCCC3`, the fluorescence slope was -0.355.
For the molecule `N#Cc1c(-c2ccco2)cc(C2CC2)nc1N`, the fluorescence slope is -0.43.
As for `CC1(C)Cc2c(C#N)c(N3CCOCC3)nc(-c3ccccc3)c2CO1`, the fluorescence slope is -0.424.
Regarding `CC(=O)Nc1cnc2ccccc2n1`, the fluorescence slope is -0.397.
On the same count and under the same terms, with `COc1ccc(OCC(=O)N2CCN(C(=O)c3cccc4ccccc34)CC2)cc1` the figure was -0.448.
Same read-out and setting: with `CC(C)CC(=O)Nc1ccccc1N1CCCC1` the figure was -0.396; with `CCCNC(=O)N(C)c1nncnc1C(=O)NC`, -0.517.
Still for that read-out and setting: with `N#CC1(P(=O)(c2ccccc2)c2ccccc2)CC1` the figure was -0.546; with `Cc1nc(Nc2ncc3c(n2)CC(C)(C)CC3=O)nc2ccccc12`, -0.376; with `O=c1c(F)cn(C2CCCO2)c(=O)n1Cc1ccccc1Cl` (stereo not given), -0.534.
Turning to `CCC(=O)Nc1cc(-c2nn(C)c(=O)c3ccccc23)ccc1N1CCCCC1`, the fluorescence slope is -0.373.
As to `O=c1[nH]c(=O)n(Cc2ccco2)c2c1C(C(F)(F)F)(C(F)(F)F)N=C(c1ccco1)N2`, the fluorescence slope was -0.502.
The same measure, in the same setting: with `Cn1c(=O)n(C)c2cc(C(=O)c3ccccc3)ccc21` the figure was -0.53; with `N#Cc1nc(-c2ccc(Cl)cc2)oc1N1CCCCC1`, -0.394.
On the same count and under the same terms, with `Cc1cc(=O)oc(C)c1C(=O)NCCNC(=O)c1c(C)cc(=O)oc1C` the figure was -0.534; with `CCCCNC(=O)N1CCOCCOCCN(C(=O)NCCCC)CCOCC1`, -0.55; with `CCN(CC)c1ccc2cc(C(=O)Nc3ccccn3)c(=O)oc2c1`, -0.433.
On the same count and under the same terms, with `CCN1CC2=C(OC(N)=C(C#N)C2c2ccccc2)/C(=C\c2ccccc2)C1` (stereo not given) the figure was -0.332.
